This note sets out measurements from PubChem BioAssay AID595 (National Center for Advancing Translational Sciences (NCATS), 2007).

About 310 (0.44%) of roughly 71,000 compounds were called active. Where a call stands in place of a potency, no number is given. Inconclusive results (about 5%) are left out. The sample holds actives, similar compounds and a random draw of the others, so the mix is not that of the screen. A number with no mark means an inactive call. Calls follow the shape of the dose curve; as a rule, active = well fitted curve in either direction with a large enough effect; inconclusive = small, poorly fitted or top-dose-only effect, or another doubt; inactive = flat fitted curve, though single readings scatter.
Potency is read from the fitted curve at half-maximal effect.

In the assay the test system is Hsp90 C-terminal peptide / TPR2A (Hop) interaction, human. The assay is described as follows: qHTS Assay for Disrupters of an Hsp90 Co-Chaperone Interaction. To be noted: AlphaScreen TPR2A-His6 binding biotin-Hsp90 C-terminal peptide; series mostly up to 57 µM. The source says:
NIH Chemical Genomics Center [NCGC]
NIH Molecular Libraries Screening Centers Network [MLSCN]
Hsp90 (heat shock protein 90) is the essential molecular chaperone and it accounts for 1-2% of all cytosolic proteins and is critical for the activity of diverse cellular proteins that are involved in a variety of cellular processes, including development, cell cycle, and steroid hormone signaling. Its client proteins include signaling kinases such as IGF1R, Akt, v-Src, Raf-1; regulators of cell survival such as Bcr-Abl; and transcription factors such as mutated p53, estrogen and progesterone receptors. Hsp90 has emerged as an important target for cancer treatment due to its essential role in maintaining transformation and regulating the function of oncogenic signaling proteins.
The in vivo function of Hsp90 is regulated by the binding and hydrolysis of ATP at its N-terminal. Geldanamycin binds to ATP site and inhibit Hsp90 function. Geldanamycin and its analogues are under clinical trials in cancer patients.
This domain contains the binding site for tetratricopeptide repeat (TPR) domains on HOP (Hsp Organizing Protein). TPR is a structural motif used by a significant number of cochaperones by which the in vivo function of Hsp90 is regulated. TPR2A on HOP binds specifically to MEEVD motif of the C-terminal of Hsp90.
A homogeneous AlphaScreen is developed to assess the interaction between TPR2A and MEEVD motif of the C-terminal of Hsp90 by using the isolated TPR2A domain and a synthesized 20mer Hsp90 C terminal peptide. AlphaScreen is two bead-based proximity-dependent chemical energy transfer luminescent assay platform. TPR2A-His-6 and biotinylated Hsp90 C terminal peptide will bring streptavidin donor beads and nickel chelate acceptor beads to a proximity range (less than 200 nm), and subsequently lead a chemical luminescent reaction upon exciting donor beads with 680 nm laser. Inhibition of TPR2A and MEEVD motif interaction by small molecules could attenuate or abolish this chemical luminescent reaction.
Counter screening: Biotinylated-His-6 (PerkinElmer) can be utilized as a counter screen, as it serves as a linker to bring streptavidin beads and nickel chelate beads together. The counter screen can exclude alpha screen platform false positives due to small molecules being metal chelators, biotin analogues and imidazole analogues, or due to interfering with oxygen release from donor beads. Such an assay should be utilized to qualify any activity observed in this screen.
NCGC Assay Protocol Summary:
The assay was performed on 1536-well white plate (untreated solid bottom). Liquids were dispensed by 1536-well plate washer (Kalypsys, San Diego, CA). Plates were read on EnVision (PerkinElmer, Boston, MA).TPR2A-His6 was produced using a bacteria expression system and purified using a well developed method (Ghosh et al., 2000). Hsp90 C terminal 20-mer peptide with or without an N-terminal biotin group are synthesized using automated solid phase synthesis by the Yale Keck facility. The composition of assay buffer was (in mM) 25 HEPES, 100 KCl, 2 MgCl2 and 2 DTT; 0.1% BSA and 0.01% Tween-20. TPR2A-His6 binding to biotin-Hsp90 will bring streptavidin donor beads and nickel chelate acceptor beads (PerkinElmer) together and can be measured by Alpha reading by EnVision (PerkinElmer). Free Hsp90 blocks biotin-Hsp90 binding to TPR2 and serves as a positive control in the current asssay.
The assay was performed at room temperature. All compounds were screened as titrations from […] to 46 uM final concentration. The assay was performed in 1536-well format plates (untreated white solid bottom, Corning Inc.) as follows:
Sequence,Parameter,Value,Description
1,Reagent,3 uL TPR2A-His6,Final concentration was 5nM
2,Compound,23 nL,Final titration was from 0.7 nM to 46 uM
3,Time,15 minutes,Room temperature
4,Reagent,1 uL biotin-Hsp90,With and without free Hsp90. Final concentration was 10 nM for biotin-Hsp90 and 10uM for free Hsp90.
5,Time,1 hour,Room temperature
[…]
As for `COc1ccc(CC(=O)Nc2ccc3c(c2)CCC3)cc1S(=O)(=O)N1CCOCC1`, the activity change, negative = inhibition result is “inactive”. As to `Cc1cc(Cl)ccc1OCC(=O)Oc1c(Cl)c(Cl)c(Cl)c(Cl)c1Cl`, the activity change, negative = inhibition is 0.356% [at 11 µM]. Still for that read-out and setting: for `c1ccc2sc(SCCSc3nc4ccccc4s3)nc2c1` the value was 2.87% [at 11 µM]; for `N=C(CC(=O)Nc1ccccn1)c1ccccc1`, -0.76% [at 11 µM].

In the case of `CCN(Cc1ccncc1)C(=O)[C@@H](CO)c1ccccc1`, the activity change, negative = inhibition entry is “inactive”. The same measure, in the same setting: as for `OC(CCl)CCl`, the entry is “inactive”; as for `CCCCNc1nc(C)nc2c1nc(-c1ccccc1)n2CCCCN(CC)CC`, “inactive”. The same measure, in the same setting: for `COCCn1c(=O)c(-c2cccs2)nc2cncnc21` the value was “inactive”. On the same count and under the same terms, as for `N#C/C(=C\c1ccc(O)c(O)c1)C(=O)NCc1ccccc1`, the entry is “inactive”; as for `Cc1n[nH]c(C)c1S(=O)(=O)N1CCCC(C(=O)NCC2COc3ccccc3O2)C1` (configuration not stated), “inactive”; as for `N=c1c2c3c(sc2ncn1N)CCCCC3`, “inactive”.

`Oc1c(C(c2ccccn2)N2CCOCC2)ccc2cccnc12` (configuration not stated): the Potency was 2 µM (active).

In the case of `CCOC(=O)N1CCN(C(=O)c2cc3c(ccc4ccccc43)oc2=O)CC1`, the activity change, negative = inhibition entry is “inactive”.

Take `Cc1ccc(S(=O)(=O)Nc2ccccc2CNc2c(C)n(C)n(-c3ccccc3)c2=O)cc1`: the activity change, negative = inhibition result was “inactive”.

In the case of `Cc1cnc(CNc2ncncc2-c2ccccc2Cl)cn1`, the activity change, negative = inhibition result was “inactive”. On the same count and under the same terms, as for `COc1ccccc1CNc1nc(-c2c(C)noc2C)nc2ccccc12`, the entry is “inactive”. The same measure, in the same setting: for `COC(=O)[C@@H](NC(=O)NCc1cccc(OC)c1)C(C)C` the value was “inactive”; for `CCC[C@H]1C(=O)N2C(N(C)C)=Nc3ccc(C)cc3N2C1=O`, “inactive”; for `CCCc1cc(=O)[nH]c(SCC(=O)OCc2ccccc2)n1`, “inactive”. Same read-out and setting: as for `C#CCCCCCCCCCCCCCCCC(=O)O`, the entry is “inactive”. Consider `Oc1ccc(O)c2c(O)cccc12`, for which the activity change, negative = inhibition result is “inactive”.

As for `Cc1cnc(CNc2nc(-c3cccnc3)nc3ccccc23)cn1`, the activity change, negative = inhibition entry is “inactive”. The same measure, in the same setting: as for `CCCn1nnc2sc3c(c2c1=O)CCC(C)C3` (configuration not stated), the entry is “inactive”; as for `CN(C)c1ccc(-c2nc(NCCN3CCOCC3)c3ccccc3n2)cc1`, “inactive”; as for `Cc1c(NC(=O)c2cccnc2)c(=O)n(-c2ccccc2)n1C`, “inactive”.

Consider `CCOC(=O)c1c(NC(=O)CSc2nnc(Cc3csc(N)n3)n2C)sc(C)c1C`, for which the Potency is 25.1 µM (active). As for `O=C(Nn1cc(C(=O)N2CCN(c3ccccc3F)CC2)c2ccccc2c1=O)c1cnccn1`, the Potency is 3.98 µM (active).

As to `COc1ccc(CN2C(=O)CN=C2Nc2ccc(C)cc2C)cc1`, the activity change, negative = inhibition entry was “inactive”. Consider `CCCC[C@@H]1C[C@H]1C(NC(=O)c1ccc(-c2ccccc2)cc1)c1ccc(-c2ccccc2)cc1` (some centres not stated), for which the activity change, negative = inhibition entry was “inactive”.

With `Nc1ccc2c3c(cccc13)C(=O)NC2=O`, the activity change, negative = inhibition entry is “inactive”. Same read-out and setting: as for `Cc1cc(Cl)ccc1N1C(=O)CC(SCCC(=O)O)C1=O` (configuration not stated), the entry is “inactive”; as for `COc1ccc(OC)c([C@H](O)CNC(=O)CN)c1`, “inactive”. Still for that read-out and setting: as for `Fc1cccc(/C=N\N=C/c2cccc(F)c2)c1`, the entry is “inactive”; as for `Cc1ccc(S(=O)(=O)Cn2nnnc2CN2CCN(Cc3ccc4c(c3)OCO4)CC2)cc1`, “inactive”. Regarding `COC(=O)[C@@]1(Cc2ccccc2)[C@H]2c3cc(C(=O)N(C)C)n(CCSCCO)c3C[C@H]2CN1C(=O)c1ccccc1`, the activity change, negative = inhibition entry is “inactive”. For the compound `CCOC(=O)C(CCOc1cccc(CC)c1)C(=O)OCC`, the Potency was 25.1 µM [activator] (active). For the compound `c1cncc(CNc2ccnc(-c3ccc4c(c3)OCO4)n2)c1`, the activity change, negative = inhibition entry was “inactive”. As for `O=C(c1cccc2ccccc12)N1CCN(c2ccccc2F)CC1`, the activity change, negative = inhibition entry was “inactive”. For the compound `CCOC(=O)c1[nH]cnc1C(=O)NC1CCCCC1`, the activity change, negative = inhibition result is “inactive”. The same measure, in the same setting: as for `C=CCNC(=O)CCCOc1cccc(C)c1`, the figure is -6.77% [at 11 µM]; as for `CCCCCCCCCCCC(=O)O`, “inactive”; as for `N[C@H](C(=O)O)c1ccc(C(=O)O)c(O)c1`, “inactive”.

For the compound `CS(=O)(=O)N1CCC2(CC1)CN(Cc1ccccc1)C2`, the activity change, negative = inhibition result was “inactive”. The same measure, in the same setting: for `O=C(O)c1ccc(COCC(F)(F)F)cc1` the value was “inactive”; for `O=C(NCCc1ccco1)c1nn(Cc2ccccc2)c(=O)c2ccccc12`, “inactive”; for `COc1ncc2nc(-c3ccc(Cl)cc3)c(=O)n(-c3ccccc3)c2n1`, “inactive”.

As for `CCCn1c(-c2ccc(F)cc2)nc2c(NC3CCN(Cc4ccccc4)C3)nc(C)nc21` (configuration not stated), the activity change, negative = inhibition entry is “inactive”.
